Screening results: PubChem, National Center for Advancing Translational Sciences (NCATS)
In the library only some 6.6% were active in any assay of this set; here they are far more common.
MCF10A rereplic – DNA re-replication induction in MCF 10a cells; MCF 10A DNA re-replication, Hoechst nuclear intensity, 48 h; Potency, µM (titrated, usually from 46.1 µM), most hits filed as activators; hit rate 2.9% among 350,000; also: nearly all actives have a fitted effect of over 50% in size
RGS4 inhibitor – inhibitors of human regulator of G protein signaling 4; Potency, µM (doses to about 114 µM), hits mostly inhibitors; hit rate 0.039% among 390,000; AID 504845; Transcreener GDP fluorescence polarization, RGS4-accelerated GTP hydrolysis; also: nearly all actives have a fitted effect of over 75% in size
Target sequence (P49798 whole entry, looked up): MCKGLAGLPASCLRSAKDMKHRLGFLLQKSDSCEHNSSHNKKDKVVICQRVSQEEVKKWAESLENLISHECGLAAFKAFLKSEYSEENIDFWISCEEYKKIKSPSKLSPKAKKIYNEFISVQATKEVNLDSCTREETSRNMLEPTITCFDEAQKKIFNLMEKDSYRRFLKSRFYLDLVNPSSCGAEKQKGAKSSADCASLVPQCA
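MLSMR compounds (23 nl, pin-transferred) preincubated 10 min at room temperature with a 500nM (2x) first reagent, then RGS4 at 900nM (2x) plus Transcreener GDP mix added; fluorescence polarization (620/688 nm) read before and after 90 min at 30 °C.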
TSG101-PTAP inh – blocks PTAP/TSG101 interaction to inhibit HIV-1 budding; Q99816; Fluorescence polarization, FITC-PTAP peptide / Tsg101 binding; Potency, µM (series often up to 115 µM), hits mostly inhibitors; 340,000 tested, under 10 active; AID 493005; active = well fitted inhibition curve with a large enough effect in the main read-out, with a control signal flat, not every such curve was filed as active; inconclusive = small, poorly fitted or top-dose-only effect, or effect the other way, or a change in a side signal; inactive = no such curve, though single readings can be large or run the other way
Target sequence (Q99816 whole entry, looked up): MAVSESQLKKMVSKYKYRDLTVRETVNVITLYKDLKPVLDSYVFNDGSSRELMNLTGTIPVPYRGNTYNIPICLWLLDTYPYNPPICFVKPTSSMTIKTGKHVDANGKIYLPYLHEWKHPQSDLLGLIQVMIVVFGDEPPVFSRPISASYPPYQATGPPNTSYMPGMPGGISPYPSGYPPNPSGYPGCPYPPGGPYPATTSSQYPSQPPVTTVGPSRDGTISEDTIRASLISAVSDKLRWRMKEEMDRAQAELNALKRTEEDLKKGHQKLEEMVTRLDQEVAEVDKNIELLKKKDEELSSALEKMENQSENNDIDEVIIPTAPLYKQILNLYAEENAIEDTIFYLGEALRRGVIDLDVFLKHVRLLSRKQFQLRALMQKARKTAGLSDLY
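Steps: Tsg101 binding domain dispensed (10 uM final), compounds pinned in DMSO, FITC-labeled PTAP-motif peptide added (50 nM final); after 20 min binding at room temperature, polarization measured.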
SW480 rerep – induces DNA re-replication in SW480 colon adenocarcinoma cells; hit rate 1.8% among 340,000; SW480 DNA re-replication, Hoechst DNA content imaging, 48 h; AID 624297; Potency, µM (series often up to 46.1 µM), hits mostly activators; also: nearly all actives have a fitted effect of over 55% in size
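Treated cells incubate 48 hr (37 C, 5% CO2), are stained 40 min with Hoechst, and nuclear fluorescence is enumerated; a rise in nuclei with high DNA signal marks re-replication.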
KB-3-1 cytotox – kills parental KB-3-1 adenocarcinoma cells. Potency, µM (series often up to 46.1 µM), most hits filed as cytotoxic. KB-3-1 viability, CellTiter-Glo ATP luminescence, 72 h. hit rate 1.4% among 400,000; also: nearly all actives have a fitted effect of over 60% in size
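Cytotoxicity measured as CellTiter-Glo luminescence after 72 h at 37 C. Compound titrations were pinned onto drug-naive KB-3-1 parental adenocarcinoma cells grown in DMEM with 10% FBS, and normalized data fitted to concentration-response curves.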
KB-V1 MDR tox – kills drug-selected multidrug resistant KB-V1 cells. Potency, µM (series often up to 46.1 µM), usual class: cytotoxic. hit rate 3.4% among 400,000. KB-V1 MDR cells viability, CellTiter-Glo, 72 h; also: nearly all actives have a fitted effect of over 60% in size
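Cytotoxicity via CellTiter-Glo luminescence after 72 h compound exposure at 37 degrees C. Cells: drug-selected KB-V1 line, DMEM phenol-red free plus 10% FBS. Compounds tested at multiple concentrations; normalized data fitted to concentration-effect curves.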
Hits are given with their value; – = inactive; ? = inconclusive; · = no result shown; [ ] = dose if it differs, or a comment. Unless noted, calls follow the shape of the dose curve; as a rule, active = well fitted curve in the direction sought with a large enough effect; inconclusive = small, poorly fitted or top-dose-only effect, or another doubt; inactive = no such curve, though single readings can be large; an effect the other way counts as inactive or inconclusive.

SMILES | MCF10A rereplic | RGS4 inhibitor | TSG101-PTAP inh | SW480 rerep | KB-3-1 cytotox | KB-V1 MDR tox
O=C(Cc1ccc(Cl)cc1)NNS(=O)(=O)c1ccc([N+](=O)[O-])cc1 | – | – | – | – | – | –
CCOc1ccc(-n2nc3ccc(NC(=O)c4ccc(-c5cccc(Cl)c5)o4)cc3n2)cc1 | · | – | · | · | · | ·
CN(C)Cc1c(O)ccc2cc(-c3nc4ccccc4n3C)c(=O)oc12 | 5.8µM | – | – | 3.66µM | – | –
CCCCN1C(=O)C(=O)c2cc(Cl)ccc21 | 23µM | ? | – | ? | ? | ?
Cc1cc(C)c(C(=O)c2ccc(C(=O)N(C(C)C)C(C)C)cc2)c(C)c1 | – | – | – | – | ? | 16µM
CCC(C(=O)Nc1cccc(-c2cn3cccnc3n2)c1)c1ccccc1 (stereo not given) | · | – | · | · | – | –
C[C@@H]1CN([C@@H](C)CO)C(=O)c2ccccc2-c2ccccc2CO[C@@H]1CN(C)S(=O)(=O)c1ccc(C(F)(F)F)cc1 | · | · | · | · | – | 16µM
O=c1c2c(-c3ccc(Cl)cc3)csc2nc2n1CCC2 | – | – | – | – | – | 18µM
O=C(NC(Nc1nc2ccc([N+](=O)[O-])cc2s1)(C(F)(F)F)C(F)(F)F)c1cccnc1 | – | – | – | – | 12µM | ?
Brc1ccc(OCCCOc2cccc3cccnc23)cc1 | – | – | – | – | – | –
CCC(C)(C)NC(=O)C(c1ccccc1F)N(Cc1ccco1)C(=O)c1csnn1 (stereo not given) | – | – | – | – | – | 18.4µM
Nc1nc(SCC(=O)O)c2[nH]cnc2n1 | · | – | · | · | ? | –
Cc1nn(-c2ccccc2)c(Cl)c1/C=C1\SC(=S)NC1=O | 10µM | – | – | 21µM | – | –
N#C/C(=C\c1ccc(N2CCOCC2)c([N+](=O)[O-])c1)c1nc2ccccc2[nH]1 | – | – | – | – | ? | 10µM
O=C1CCc2cc([S+](=O)([O-])Nc3ccc(N[S+](=O)([O-])c4ccc5c(c4)CCC(=O)N5)cc3)ccc2N1 | · | · | · | · | – | –
Cc1ccc(/C=C/C(O)=C2/C(=O)N(C)C3(C)CC2c2ccccc2O3)cc1 (stereo not given) | ? | – | – | ? | 14.6µM | –
Cc1ccc2c(CC(=O)N(Cc3ccc(Cl)cc3)Cc3ccco3)coc2c1 | · | – | · | · | · | ·
COc1ccc(C(=O)OCc2c(-c3ccccc3)ncc3ccccc23)cc1 | 16µM | – | – | 15µM | – | –
CC(=O)Cc1nsc(NC(=O)c2ccc(-c3cc(C(F)(F)F)ccc3Cl)o2)n1 | 3.26µM | – | – | ? | – | –
Cn1cc(/C=C/c2cc[n+](C)cc2)c2cc(Cl)ccc21 | 13µM | – | – | 11µM | 0.92µM | –
Nc1ccc2nc(SCc3ccc([N+](=O)[O-])cc3)sc2c1 | – | – | – | – | – | ?
O=C(NNC(=O)c1cc(-c2ccccc2)nc2ccccc12)Nc1cccc(Cl)c1 | 12µM | –[11.4 µM] | – | – | – | ?
CC(=O)c1ccc(C(=O)N2CCCC(C(=O)c3cc(F)ccc3F)C2)s1 (stereo not given) | – | – | – | –[1.84 µM] | – | –
COc1ccccc1OCCCCCc1c(C)n[nH]c1C | – | – | – | – | ? | 4.61µM
O=C1CCCc2c1[nH]c1ccc(Cl)cc21 | – | – | – | – | ? | ?
SMILES | MCF10A rereplic | RGS4 inhibitor | TSG101-PTAP inh | SW480 rerep | KB-3-1 cytotox | KB-V1 MDR tox
COc1ccc(-c2nnc(SCC(=O)c3ccc([N+](=O)[O-])cc3)o2)cc1OC | · | – | · | · | – | –
COc1cc(-c2cc(C(=O)Nc3ccc(S(N)(=O)=O)cc3)c3ccccc3n2)cc(OC)c1OC | ? | – | – | – | – | –
Fc1ccc(NC(=S)Nc2ccccc2OC(F)F)cc1Cl | ? | – | – | · | ? | 16µM
COc1ccccc1NC(=O)c1ccc(COc2ccccc2OC)o1 | – | – | – | – | – | –
CC(C)CCn1c(=O)c2cccnc2n(CC(=O)Nc2ccc(F)cc2)c1=O | · | – | · | · | – | –
Cc1cccc(NC(=O)CNC(=O)COc2ccc(C(=O)c3ccc(F)cc3)cc2)c1C | 15µM | – | – | ? | 6.5µM | ?
CCc1nc(SCC(=O)NCCc2ccccc2)c2oc3ccccc3c2n1 | – | – | – | – | – | 18µM
CCCc1c(-c2ccc(Cl)cc2)ncn1CCc1ccccc1OC | · | · | · | · | ? | 18µM
Cc1ccc2c(c1)N(CCCC(=O)NCc1cccc(F)c1)C(=O)CO2 | · | – | · | · | · | ·
COc1cc(OC)c(CN2CCN(c3ccc(F)cc3)CC2)cc1Br | – | – | – | – | – | 16µM
Cc1cccc(Nc2nc(-c3cccs3)cs2)n1 | – | – | – | –[9.22 µM] | – | –
O=C(NNC(=O)c1cc2ccccc2cc1O)NC1CCCCC1 | – | – | – | – | – | –
CC(C)(C)OC(=O)N(Cc1ccccc1)Cc1ccccc1OCc1cccc(NC(=O)C2CC2)c1 | 14.6µM | – | – | ? | – | ?
O=C(NCC1CCCO1)C(=O)NCC(c1ccco1)N1CCN(c2ccccc2)CC1 (stereo not given) | – | – | – | ? | – | 21µM
O=C(CNC(=O)C(c1ccccc1)c1ccccc1)OCC(=O)c1ccc2ccccc2c1 | · | – | · | · | – | –
CC(O)/C=C/c1ccc2ccccc2n1 (stereo not given) | 18µM | – | – | ? | ? | ?
O=C1C(=O)N(Cc2ccccc2)C(=O)N1CCOc1ccccc1 | 13µM | ? | – | ? | – | ?
COc1ccc(-c2nc(-c3ccc(NC(=O)c4ccncc4)cc3)no2)cc1OC | – | – | – | – | ? | 10µM
CCCc1cc(=O)oc2cc3oc(C)c(C)c3cc12 | – | – | – | – | – | 15µM
COC(=O)CSc1nnc([C@H](Cc2ccccc2)NC(=O)OC(C)(C)C)o1 | – | – | – | – | – | –
COc1ccc(C(=O)Nc2ccc(S(=O)(=O)N3CCN(C)CC3)cc2)cc1[N+](=O)[O-] | ? | – | – | – | – | –
O=C(/C=C/c1ccco1)NC(=S)Nc1cc(-c2nc3ccccc3s2)ccc1Cl | ? | – | – | ? | – | ?
COc1ccc(C(=O)COc2ccccc2C(N)=O)cc1 | – | – | – | – | – | –
COC(=O)c1cc(NC(=O)Cn2nc(-c3ccccc3)c3c(c2=O)CCCC3)cc(C(=O)OC)c1 | · | – | · | · | – | –
COc1ccc(CN2CCc3c(c(=O)n4ncc(C(=O)N5CCN(c6ccccc6F)CC5)c4n3C)C2)cc1 | · | – | · | · | – | –
Cc1cc(C)cc(OCc2cc(=O)n3c4c(sc3n2)CCCC4)c1 | · | – | · | · | – | ?
